Experimental data reported in PubChem BioAssay AID588519 (ICCB-Longwood Screening Facility, Harvard Medical School, 2011).
Among all 150,000 compounds or so, about 1,000 (0.67%) were called active. No stated cut-off is given here; in the data, active means % elongation below about 90%; inactive means the rest, inconclusive results apart. Shown is part of a subset that was picked to be rich in actives.

Biological target: Genome polyprotein (Poliovirus type 1 (strain Mahoney)) (UniProt P03300)
Test: inhibitors of poliovirus polymerase RNA elongation – biochemical, fluorescence polarization, total intensity, primary screen (AID 588519); on z-score: compound at 16.7 µg/mL
Settings: stronger effect = lower value; for % elongation: compound at 16.7 µg/mL; for z-score: measured here: FP z-score
[1] = measured here: total intensity read-out

Sequence of Genome polyprotein (Poliovirus type 1 (strain Mahoney)) (P03300 1749-2209 limits assumed): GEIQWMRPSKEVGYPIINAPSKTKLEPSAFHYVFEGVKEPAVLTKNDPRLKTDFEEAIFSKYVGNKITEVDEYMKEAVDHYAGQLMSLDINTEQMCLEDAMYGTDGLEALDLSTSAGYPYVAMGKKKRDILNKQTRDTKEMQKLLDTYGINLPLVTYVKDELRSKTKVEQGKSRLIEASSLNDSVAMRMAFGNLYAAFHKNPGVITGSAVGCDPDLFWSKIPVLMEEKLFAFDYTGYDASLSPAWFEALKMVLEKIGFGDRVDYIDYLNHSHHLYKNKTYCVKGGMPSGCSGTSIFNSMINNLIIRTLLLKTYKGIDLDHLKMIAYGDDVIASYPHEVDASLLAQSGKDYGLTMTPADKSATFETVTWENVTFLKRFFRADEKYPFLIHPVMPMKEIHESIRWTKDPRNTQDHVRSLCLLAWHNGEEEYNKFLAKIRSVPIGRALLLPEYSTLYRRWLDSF

CC(NC(=O)Nc1cccnc1)N1C(=O)C2C3C=CC(C3)C2C1=O (configuration not stated)
% elongation: 100% (inactive)
z-score: -0.4
% elongation [1]: 103%

CCCCCCn1nnc2sc(-c3ccccc3)cc2c1=O
% elongation: 121% (inactive)
z-score: 2.3
% elongation [1]: 118%

O=C1C(Nc2ccc(O)cc2)=C(n2nnc3ccccc32)C(=O)c2ccccc21
% elongation: 79% (active)
z-score: -2.2
% elongation [1]: 79%

CSc1ccc(/C=N/NC(N)=S)cc1
% elongation: 98% (inactive)
z-score: -0.7
% elongation [1]: 63%

Cc1ccc(NC2=C/C(=N/S(=O)(=O)c3ccc(F)cc3)c3ccccc3C2=O)cc1C
% elongation: 102% (inactive)
z-score: 0.1
% elongation [1]: 106%

Cc1ccc(-n2cc[nH]c(=O)c2=O)cc1
% elongation: 103% (inactive)
z-score: 0.3
% elongation [1]: 102%

CC(c1ccccc1)n1c(N)c(C#N)c2nc3ccccc3nc21 (configuration not stated)
% elongation: 97% (inactive)
z-score: -1.4
% elongation [1]: 106%

Oc1c(C(c2cccnc2)N2CCOCC2)ccc2cccnc12 (configuration not stated)
% elongation: 85% (inactive)
z-score: -2.9
% elongation [1]: 110%

C=CCn1c(SCC#N)nc2c(c1=O)C1(CCCCC1)Cc1ccccc1-2
% elongation: 102% (inactive)
z-score: 0.1
% elongation [1]: 103%

COc1ccccc1CNC(=O)CS(=O)(=O)c1cccc2nsnc12
% elongation: 105% (inactive)
z-score: -0.4
% elongation [1]: 112%

COc1ccc(OCCOc2ccccc2F)cc1
% elongation: 104% (inactive)
z-score: 1.2
% elongation [1]: 102%

Cc1cc(C(=O)COc2ccc(-n3ccnc3)cc2)c(C)n1-c1ccc2c(c1)OCO2
% elongation: 103% (inactive)
z-score: 0.1
% elongation [1]: 107%

Cc1cccc(OCCOc2ccc(Br)cc2/C=C2\SC(=S)NC2=O)c1
% elongation: 101% (inactive)
z-score: -0.2
% elongation [1]: 104%

COC(=O)c1cc(N2CCNCC2)nc2ccccc12
% elongation: 88% (active)
z-score: -1.4
% elongation [1]: 88%

CCNC(=O)C1CCCN(S(=O)(=O)N(CC)c2ccc(OCC)cc2)C1 (configuration not stated)
% elongation: 103% (inactive)
z-score: 0.5
% elongation [1]: 105%

CCC1CN2CCC34c5ccccc5NC3C(C)C1CC24 (configuration not stated)
% elongation: 101% (inactive)
z-score: 0.3
% elongation [1]: 104%

O=C1CCC/C1=C1\SCC(=O)N1c1ccccc1
% elongation: 101% (inactive)
z-score: -0.3
% elongation [1]: 99%

COc1ccccc1CNCc1ccc(C(=O)O)s1
% elongation: 108% (inactive)
z-score: 0.4
% elongation [1]: 113%

Cc1cc(Sc2nnc(C)s2)c2ccccc2n1
% elongation: 86% (active)
z-score: -1.5
% elongation [1]: 83%

NC(=S)N1CCCCC1
% elongation: 99% (inactive)
z-score: -0.1
% elongation [1]: 100%

Cc1sc2nc(COC(=O)C(NC(=O)c3ccco3)C(C)C)[nH]c(=O)c2c1C (configuration not stated)
% elongation: 94% (inactive)
z-score: -1.2
% elongation [1]: 219%

CN=C(Cl)c1cccs1
% elongation: 99% (inactive)
z-score: -0.6
% elongation [1]: 101%

Cc1c(C=Nc2ccc(S(=O)(=O)N(C)C)cc2)c(O)n(C)c(=O)c1C#N
% elongation: 104% (inactive)
z-score: 0.1
% elongation [1]: 114%

O=C(Nc1ccccc1I)C1CCCO1 (configuration not stated)
% elongation: 101% (inactive)
z-score: 0.2
% elongation [1]: 100%

Cc1ccccc1CN1CCCN(Cc2ccccc2)S1(=O)=O
% elongation: 103% (inactive)
z-score: 0.1
% elongation [1]: 99%

CCC(C)NC(=O)C1c2ccccc2C(=O)N1Cc1ccccc1 (configuration not stated)
% elongation: 102% (inactive)
z-score: 0.2
% elongation [1]: 102%

CCC(c1nnc(SCc2nc3sc4c(c3c(=O)[nH]2)CCC4)n1Cc1ccccc1)N(C)C (configuration not stated)
% elongation: 114% (inactive)
z-score: 2
% elongation [1]: 106%

CC(C)Sc1n[nH]c(=S)n1N
% elongation: 83% (active)
z-score: -1.9
% elongation [1]: 88%

COC(=O)c1sc(C)cc1OC(=O)c1ccc(OC)cc1
% elongation: 99% (inactive)
z-score: -0.2
% elongation [1]: 100%

CCC(Cc1ccccc1)NC(=O)c1ccco1 (configuration not stated)
% elongation: 99% (inactive)
z-score: -0.3
% elongation [1]: 100%

Cc1ccc2nc(C)cc(Nc3ccccc3)c2c1
% elongation: 101% (inactive)
z-score: -0.1
% elongation [1]: 105%

O=C(c1cccc(Cl)c1)N1CCN(CCc2ccncc2)CC1
% elongation: 21% (active)
z-score: -6.3
% elongation [1]: 37%

COC1CC(O[C@@H]2[C@H](C)[C@H](OC3OC(C)CC(N(C)C)C3OC(C)=O)[C@H](C)CC3(CO3)C(=O)[C@@H](C)C(OC(C)=O)[C@H](C)[C@H](C)OC(=O)[C@@H]2C)OC(C)C1OC(C)=O (some centres not stated)
% elongation: 100% (inactive)
z-score: 0.2
% elongation [1]: 103%

Cc1ccc2nc(C)c3c(c2c1)N(c1ccccc1)CC3
% elongation: 89% (active)
z-score: -2.3
% elongation [1]: 89%

CCOC(=O)C1(C2(O)C(=O)c3ccccc3C2=O)CCCC1=O (configuration not stated)
% elongation: 75% (active)
z-score: -3.1
% elongation [1]: 72%

COC(=O)c1c(NC(=O)c2cccs2)sc2c1C(C(=O)OC)CC2 (configuration not stated)
% elongation: 99% (inactive)
z-score: -0.7
% elongation [1]: 97%

CC(C)/C=N/NC(=O)c1ccccc1
% elongation: 103% (inactive)
z-score: 0.3
% elongation [1]: 103%

CCN(CC)C(=O)C1Sc2nnc(-c3ccccc3)n2NC1c1ccccc1 (configuration not stated)
% elongation: 101% (inactive)
z-score: 0.1
% elongation [1]: 102%

Cc1c(C(=O)NC(C)CCc2ccccc2)oc2c1C(=O)CCC2 (configuration not stated)
% elongation: 102% (inactive)
z-score: 0
% elongation [1]: 102%

NC(=O)C1CCN(C(=S)Nc2ccccc2)CC1
% elongation: 103% (inactive)
z-score: 1.1
% elongation [1]: 103%

CC(=O)Nc1ccccc1NC(=O)CN(C)S(=O)(=O)c1ccccc1
% elongation: 100% (inactive)
z-score: 0
% elongation [1]: 103%

Cc1ccccc1CN1CCN(CC(=O)NCc2cccs2)C1=O
% elongation: 98% (inactive)
z-score: -0.7
% elongation [1]: 103%

N#CCCn1c(SCC(=O)NCCSc2ccc(Cl)cc2)nc2ccccc21
% elongation: 101% (inactive)
z-score: -0.2
% elongation [1]: 104%

CC1CC(C)CN(C(=O)COC(=O)c2ccc(C#N)cc2)C1 (configuration not stated)
% elongation: 101% (inactive)
z-score: -0.2
% elongation [1]: 102%

O=C(O)COc1cc(Br)c(Br)c(Br)c1O
% elongation: 102% (inactive)
z-score: 0.1
% elongation [1]: 92%

CCOc1ccc2nc(NC(=O)c3ccccc3OC)sc2c1
% elongation: 99% (inactive)
z-score: -0.1
% elongation [1]: 92%

Cc1cc(N2CCNCC2)nc(C)n1
% elongation: 102% (inactive)
z-score: 0.1
% elongation [1]: 102%

N#Cc1c(N)n(Cc2ccc(Cl)cc2)c2nc3ccccc3nc12
% elongation: 75% (active)
z-score: -4.3
% elongation [1]: 85%

CCOC(=O)c1cnc2c(C)c(C)ccc2c1NCCCN(C)C
% elongation: 69% (active)
z-score: -5
% elongation [1]: 53%

CCOc1ccc(S(=O)(=O)NCCSc2ccccc2)cc1
% elongation: 100% (inactive)
z-score: -0.1
% elongation [1]: 103%

COC(=O)c1cc(-c2cccs2)nc2ccccc12
% elongation: 101% (inactive)
z-score: -0.1
% elongation [1]: 101%

O=C(CSc1nnc2ccccn12)c1ccccc1
% elongation: 101% (inactive)
z-score: 0.1
% elongation [1]: 103%

COC(=O)c1ccccc1NC(=O)C1CC(c2cccc(Br)c2)=NO1 (configuration not stated)
% elongation: 104% (inactive)
z-score: 0.6
% elongation [1]: 106%

COC(=O)c1c(NC(=O)CCCOc2ccccc2)sc2c1CCC(C)C2 (configuration not stated)
% elongation: 105% (inactive)
z-score: 0.2
% elongation [1]: 112%
